Activity calls are given as the source filed them.
Tests used:
[1] = tested on: PRMT1 (protein arginine N-methyltransferase 1); experiment: small molecules binding arginine methyltransferase PRMT1 – biochemical, small-molecule microarray, 635 nm fluorescence, primary screen (AID 1088); details: higher = more signal;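 further: binding of Prmt1 protein to compounds spotted on small-molecule microarray slides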
[2] = growth effects on S. cerevisiae YJM789 – YJM789 clinical isolate, OD600, 24 h, basal, primary screen (AID 1089); details: higher = more signal, called active from +8 up or from −8 down;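 further: growth of clinical yeast isolate S. cerevisiae YJM 789 seeded 1000 cells per well; test concentration not given here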
[3] = S. pombe growth modifiers, basal conditions – strain 972, OD600, 24 h, no modulator, primary screen (AID 1090);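 further: basal condition with compound alone and no growth modifier present; test concentration not given here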; details: S. pombe 972 growth, higher = more signal, called active from +8 up or from −8 down
[4] = budding yeast growth modifiers under rapamycin – strain BY4716, OD600, 96 h, primary screen (AID 1091); further: test concentration not given here; details: S. cerevisiae BY4716 + rapamycin, higher = more signal, called active from +8 up or from −8 down
[5] = molecular target: Torsin-1A-interacting protein 2 (Homo sapiens) (UniProt Q8NFQ8); experiment: small molecules binding lysate-expressed LULL1 – cell lysate, human LULL1 lysate, 635/667 nm fluorescence, primary screen (AID 1092); details: small-molecule microarray, hLULL1 lysate binding, 635 nm fluorescence; higher = more signal;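 further: probe is lysate of COS7 cells overexpressing human LULL1; score merges per-feature 667 nm fluorescence with signal-to-noise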
[6] = optical density change of DRC41 E. coli – strain DRC41, OD650, 24 h, E. coli filamentation project, primary screen (AID 1093);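 further: MC1000 strain lacking acrAB efflux and sulA so SOS filamentation is blocked; test concentration not given here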; details: E. coli DRC41 growth, higher = more signal, called active from +8 up or from −8 down
[7] = probe aLefty2 binding to arrayed compounds – biochemical, biotinylated probe, 635/667 nm fluorescence, primary screen (AID 1094); details: small-molecule microarray, higher = more signal;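 further: score merges spot fluorescence near 667 nm with spot signal-to-noise ratio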
[8] = tested on: Noggin (protein binding on small-molecule microarray); experiment: small molecules binding Noggin protein – biochemical, 635/667 nm fluorescence, primary screen (AID 1095); details: 635 nm fluorescence, higher = more signal;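 further: score merges 667 nm feature fluorescence with signal to noise over triplicate slides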
[9] = molecular target: Neurogenic locus notch homolog protein 3 (Homo sapiens) (UniProt Q9UM47); experiment: small molecules binding NOTCH3 protein – biochemical, 635/667 nm fluorescence, primary screen (AID 1096); details: small-molecule microarray, 635 nm fluorescence, higher = more signal
[10] = probe aEGFR binding to arrayed compounds – biochemical, biotinylated probe, 635/667 nm fluorescence, primary screen (AID 1097); details: small-molecule microarray, higher = more signal;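 further: probe is a biotinylated anti-EGFR antibody binding compounds printed on slides; score combines fluorescence near 667 nm and signal to noise of each spot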

Chain of Torsin-1A-interacting protein 2 (Homo sapiens) (Q8NFQ8 whole entry, looked up): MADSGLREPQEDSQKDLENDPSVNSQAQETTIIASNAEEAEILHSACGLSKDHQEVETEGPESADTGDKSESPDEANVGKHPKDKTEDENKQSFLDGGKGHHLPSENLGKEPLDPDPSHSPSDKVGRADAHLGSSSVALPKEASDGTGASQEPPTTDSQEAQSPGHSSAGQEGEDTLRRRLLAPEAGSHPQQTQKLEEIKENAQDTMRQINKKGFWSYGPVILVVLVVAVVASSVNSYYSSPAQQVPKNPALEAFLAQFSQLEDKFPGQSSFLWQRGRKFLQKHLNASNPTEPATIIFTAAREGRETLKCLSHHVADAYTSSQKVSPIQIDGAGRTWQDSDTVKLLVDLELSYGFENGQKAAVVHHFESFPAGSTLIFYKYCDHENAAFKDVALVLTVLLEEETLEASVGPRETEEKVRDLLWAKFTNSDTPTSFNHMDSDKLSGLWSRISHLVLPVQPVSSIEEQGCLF
Chain of Neurogenic locus notch homolog protein 3 (Homo sapiens) (Q9UM47 whole entry, looked up): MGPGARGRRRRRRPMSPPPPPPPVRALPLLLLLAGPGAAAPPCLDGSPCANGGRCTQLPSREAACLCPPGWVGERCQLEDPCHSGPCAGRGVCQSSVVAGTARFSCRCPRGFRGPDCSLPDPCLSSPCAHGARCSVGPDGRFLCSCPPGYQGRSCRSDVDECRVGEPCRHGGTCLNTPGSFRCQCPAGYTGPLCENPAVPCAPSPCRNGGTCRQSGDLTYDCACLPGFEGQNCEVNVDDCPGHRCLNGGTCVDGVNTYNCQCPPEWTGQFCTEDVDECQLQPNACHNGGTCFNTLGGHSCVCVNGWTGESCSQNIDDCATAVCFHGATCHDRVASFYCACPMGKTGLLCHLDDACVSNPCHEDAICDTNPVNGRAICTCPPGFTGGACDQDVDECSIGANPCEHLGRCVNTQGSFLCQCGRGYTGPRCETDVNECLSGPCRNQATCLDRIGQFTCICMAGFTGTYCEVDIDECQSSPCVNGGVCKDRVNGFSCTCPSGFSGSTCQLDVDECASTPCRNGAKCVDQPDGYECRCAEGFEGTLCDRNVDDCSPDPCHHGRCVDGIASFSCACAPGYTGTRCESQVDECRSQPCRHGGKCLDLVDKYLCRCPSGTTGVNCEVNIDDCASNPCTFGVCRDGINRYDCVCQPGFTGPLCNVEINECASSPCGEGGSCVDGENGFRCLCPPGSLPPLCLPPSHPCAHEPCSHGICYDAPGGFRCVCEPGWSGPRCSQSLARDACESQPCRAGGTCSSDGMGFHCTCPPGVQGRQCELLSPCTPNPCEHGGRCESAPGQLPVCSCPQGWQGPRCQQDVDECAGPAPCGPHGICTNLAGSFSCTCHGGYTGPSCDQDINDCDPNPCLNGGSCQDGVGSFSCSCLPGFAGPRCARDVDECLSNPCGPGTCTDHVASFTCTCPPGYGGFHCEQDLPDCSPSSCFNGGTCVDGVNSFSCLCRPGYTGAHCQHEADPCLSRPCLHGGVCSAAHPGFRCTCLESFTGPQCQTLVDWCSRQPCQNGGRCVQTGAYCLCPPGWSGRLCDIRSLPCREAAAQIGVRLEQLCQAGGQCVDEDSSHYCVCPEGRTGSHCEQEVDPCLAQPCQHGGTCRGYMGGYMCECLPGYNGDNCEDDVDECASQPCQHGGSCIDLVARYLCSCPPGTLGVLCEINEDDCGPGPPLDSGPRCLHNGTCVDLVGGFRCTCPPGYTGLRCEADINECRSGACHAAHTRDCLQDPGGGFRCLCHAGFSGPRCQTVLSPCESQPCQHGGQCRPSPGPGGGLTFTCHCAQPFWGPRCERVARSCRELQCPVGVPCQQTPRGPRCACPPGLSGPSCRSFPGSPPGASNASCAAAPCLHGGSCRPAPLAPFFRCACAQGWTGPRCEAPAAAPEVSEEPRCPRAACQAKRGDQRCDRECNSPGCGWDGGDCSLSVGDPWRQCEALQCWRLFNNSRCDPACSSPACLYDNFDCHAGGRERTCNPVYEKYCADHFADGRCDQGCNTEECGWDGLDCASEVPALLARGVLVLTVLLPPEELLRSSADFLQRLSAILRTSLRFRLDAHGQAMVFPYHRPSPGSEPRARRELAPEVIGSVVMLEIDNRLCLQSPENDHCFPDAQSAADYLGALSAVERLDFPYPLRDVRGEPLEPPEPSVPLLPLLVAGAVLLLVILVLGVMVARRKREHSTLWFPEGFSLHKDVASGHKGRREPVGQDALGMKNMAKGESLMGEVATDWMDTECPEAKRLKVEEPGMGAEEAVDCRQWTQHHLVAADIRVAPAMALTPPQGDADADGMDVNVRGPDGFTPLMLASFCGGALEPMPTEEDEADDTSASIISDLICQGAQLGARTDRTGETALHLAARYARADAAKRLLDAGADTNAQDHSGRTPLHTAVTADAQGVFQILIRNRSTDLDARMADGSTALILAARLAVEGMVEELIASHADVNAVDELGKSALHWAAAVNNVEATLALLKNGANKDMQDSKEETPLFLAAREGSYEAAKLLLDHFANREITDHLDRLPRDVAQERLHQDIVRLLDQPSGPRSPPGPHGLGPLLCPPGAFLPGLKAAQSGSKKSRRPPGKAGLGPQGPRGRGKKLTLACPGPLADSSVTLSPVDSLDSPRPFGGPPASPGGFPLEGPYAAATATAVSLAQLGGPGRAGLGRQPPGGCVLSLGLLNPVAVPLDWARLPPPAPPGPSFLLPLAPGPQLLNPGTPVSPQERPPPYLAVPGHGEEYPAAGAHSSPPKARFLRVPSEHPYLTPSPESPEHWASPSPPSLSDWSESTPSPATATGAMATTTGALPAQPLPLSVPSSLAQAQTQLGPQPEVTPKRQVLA

SMILES	composite z-score [1]	z-score [2]	z-score [3]	z-score [4]	composite z-score [5]	z-score [6]	composite z-score [7]	composite z-score [8]	composite z-score [9]	composite z-score [10]
O=[N+]([O-])c1ccc(C[n+]2ccc3ccc(O)cc3c2)o1	0.536	-0.0384 (inactive)	-7.09 (inactive)	-0.5 (inactive)	0.803	-2.03 (inactive)	-0.155	-0.147	0.791	-0.0867
CO[C@H]1COC(=O)CC=C[C@@H](C)COC(=O)[C@@H](C)NC(=O)CC=C[C@@H]1C	1.53	-3.75 (inactive)	-2.87 (inactive)	-2.71 (inactive)	-0.55	-0.288 (inactive)	-0.179	1.83	0.473	-0.0243
C=C(COC)/C(=C/C[C@@H](OC(=O)c1ccncc1)c1ccc(OCCO)cc1)c1cc(C(=O)OC)ccc1OC	1.57	-1.08 (inactive)	-2.06 (inactive)	-1.83 (inactive)	2.75	2.15 (inactive)	-0.0903	0.861	1.12	-0.0129
[N-]=[N+]=NCc1ccccc1C[C@@]1(C(=O)N2CCOCC2)N=C(c2ccc(OCCCO)cc2)O[C@@H]1c1ccccc1N=[N+]=[N-]	1.56	-0.788 (inactive)	-0.39 (inactive)	6.02 (inactive)	3.16	0.282 (inactive)	0.557	0.41	1.08	0.318
CO[C@H]1COC(=O)CC=C[C@H](C)[C@@H](OC)COC(=O)[C@H](Cc2ccccc2)NC(=O)CC=C[C@@H]1C	0.942	0.37 (inactive)	-0.623 (inactive)	0.725 (inactive)	-1.22	-0.145 (inactive)	-0.298	1.68	0.0612	-0.172
C=CC[C@]1(C(=O)O)N=C(c2ccc(OCCCO)cc2)O[C@H]1c1ccccc1N=[N+]=[N-]	-0.417	0.942 (inactive)	-0.155 (inactive)	-0.336 (inactive)	2.62	1.32 (inactive)	0.0313	-0.491	-0.33	-0.0059
C[C@H]1NC(=O)[C@@H](C)NC(=O)[C@@]23C(=O)N[C@@H](Cc4ccccc4)C2[C@H](C)[C@@]2(C)O[C@H]2C3/C=C/C/C=C\CNC1=O (stereo not given in full)	-0.0842	1 (inactive)	-0.696 (inactive)	0.581 (inactive)	-0.968	2.41 (inactive)	-0.142	-0.142	-0.129	-0.131
C[C@]1(C(=O)NCCN2CCOCC2)c2ccccc2C(=O)N(Cc2ccccc2)[C@H]1c1ccc(CO)cc1	-0.804	0.364 (inactive)	-0.304 (inactive)	-0.877 (inactive)	2.99	0.0355 (inactive)	-0.0539	-0.54	-0.911	-0.23
Cc1ccc(N2C(=O)c3ccccc3[C@@H](C(=O)NCC(F)(F)F)[C@@H]2c2ccc(CO)cc2)nc1	-0.359	-0.678 (inactive)	-1.24 (inactive)	3.03 (inactive)	-0.338	1.08 (inactive)	0.0143	-2.15	-1.01	-0.157
CCN1C(C)=C(C(=O)OC)[C@@H](c2ccccc2)N2C(=O)[C@@]3(C(=O)OC)O[C@@]12[C@@H]1C(=O)N(C)C(=O)[C@@H]13	0.962	-0.444 (inactive)	-0.76 (inactive)	1.74 (inactive)	1.44	-0.0517 (inactive)	-0.122	0.584	0.333	0.0692
C=CCC(OC(C)=O)[C@@H]1[C@@H](N(Cc2ccc(-c3ccccc3)cc2)C(=O)c2ccc(-c3ccccc3)cc2)c2cc(OCCCO)ccc2N1C(=O)Cc1ccc(OC)cc1 (stereo not given in full)	-0.22	-0.809 (inactive)	0.202 (inactive)	-0.253 (inactive)	0.669	-0.685 (inactive)	-0.0096	-0.0508	-0.0122	-0.0994
Cc1ccc(N2C(=O)c3ccccc3[C@](C)(C(=O)NCC(C)C)[C@@H]2c2ccc(CO)cc2)nc1	-0.644	0.42 (inactive)	0.374 (inactive)	1.43 (inactive)	-1.71	-0.277 (inactive)	0.456	-1.22	-1.62	0.32
CCOC(=O)C1=CC[C@@H](c2ccc(-c3ccc(OCc4ccccc4)cc3)c(OC)c2)N(S(=O)(=O)c2ccc(C)cc2)[C@H]1c1ccccc1	1.46	-0.534 (inactive)	-1.27 (inactive)	3.66 (inactive)	2.93	-0.0642 (inactive)	0.158	0.73	1.09	-0.0255
CC(C)N1CC=CC23O[C@@H]4/C=C\CCCOC(=O)C4[C@H]2C(=O)N(CCCCCO)[C@@H]3C1=O (stereo not given in full)	-2.15	-0.927 (inactive)	-1.16 (inactive)	-0.693 (inactive)	-0.467	1.67 (inactive)	-0.208	-1.65	-1.89	-0.364
COc1ccc([Si](C)(C)[C@@H]2[C@@H](CCO)O[C@]3(C(=O)N(Cc4ccc(NC(=O)[C@H](C)O)cc4)c4ccccc43)[C@H]2C)cc1	1.47	3.17 (inactive)	-1.06 (inactive)	14.8 (active)	2.42	1.78 (inactive)	0.12	0.123	0.62	-0.102

Reference: PubChem BioAssay
